{"source": "the antibiotic and cytotoxicity screens of Wong et al. (2023)", "note": "In all, about 39,000 compounds went through this assay and about 500 (1.3%) were called active. This excerpt belongs to a sample that is enriched for actives."}
{"test_system": "S. aureus RN4220", "experiment": "growth inhibition call (relative growth <= 0.2)", "details": "50 µM"}
{"smiles": "O=C(C[C@@H]1CC[C@@H]2[C@H](COC[C@H](O)CN2C(=O)Nc2cccc(F)c2)O1)NCCCN1CCOCC1", "growth inhibition call": "inactive"}
{"smiles": "Cc1cc(O[C@@H](CCC(F)(F)F)c2ccc(C(=O)NCCC(=O)O)cc2)cc(C)c1-c1ccc(C(C)(C)C)cc1", "growth inhibition call": "active"}
{"smiles": "O=C(C[C@@H]1CC[C@H](NC(=O)CN2CCOCC2)[C@@H](CO)O1)NCCc1ccccc1", "growth inhibition call": "inactive"}
{"smiles": "C[C@H](CO)N1C[C@H](C)[C@H](CN(C)C(=O)Cc2ccccc2)OCCCC[C@H](C)Oc2ccc(NS(=O)(=O)c3ccc(F)cc3)cc2C1=O", "growth inhibition call": "inactive"}
{"smiles": "C[C@@H]1CN([C@H](C)CO)C(=O)c2cc(NC(=O)CCCN(C)C)ccc2O[C@H]1CN(C)C(=O)Nc1ccccc1", "growth inhibition call": "inactive"}
{"smiles": "C[C@@H]1CN([C@H](C)CO)C(=O)c2cc(NC(=O)C3CCCCC3)ccc2O[C@@H](C)CCCCO[C@@H]1CN(C)Cc1ccc2c(c1)OCO2", "growth inhibition call": "inactive"}
{"smiles": "COc1ccc(CN(C)C[C@@H]2Oc3ccc(NC(=O)Nc4ccc(C(F)(F)F)cc4)cc3CC(=O)N([C@H](C)CO)C[C@@H]2C)cc1", "growth inhibition call": "inactive"}
{"smiles": "CCC(CC)c1nc(Nc2ccccc2)c2ccccc2n1", "growth inhibition call": "active"}
{"smiles": "O=C(Nc1ccc(C(F)(F)F)cc1)Nc1cccc(Cl)c1", "growth inhibition call": "inactive"}
{"smiles": "COc1ccc(S(=O)(=O)Nc2ccc3c(c2)C(=O)N([C@@H](C)CO)C[C@@H](C)[C@H](CN(C)C(=O)Nc2ccc4c(c2)OCO4)OCCCC[C@@H](C)O3)cc1", "growth inhibition call": "inactive"}
{"smiles": "COc1ccc2c3c(n(c2c1)C)[C@@H](CO)N(Cc1ccccc1F)C[C@]13CN(C1)C(=O)C1CCOCC1", "growth inhibition call": "inactive"}
{"smiles": "C[C@@H]1CCCCO[C@@H](CN(C)S(=O)(=O)c2cccs2)[C@H](C)CN([C@H](C)CO)C(=O)c2cc(NC(=O)c3ccccc3)ccc2O1", "growth inhibition call": "inactive"}
{"smiles": "CO[C@H](CN(C)C(=O)C1CCOCC1)[C@H](C)CN(C(=O)Nc1ccc(C(F)(F)F)cc1)[C@H](C)CO", "growth inhibition call": "active"}
{"smiles": "COc1ccc(NC(=O)Nc2ccc3c(c2)C(=O)N([C@H](C)CO)C[C@@H](C)[C@H](CN(C)CC2CC2)OCCCC[C@@H](C)O3)cc1", "growth inhibition call": "inactive"}
{"smiles": "CN[C@@H](C)C(=O)N[C@H]1CN(C(=O)CC(C)C)CC[C@H]2CC[C@@H](C(=O)NC(c3ccccc3)c3ccccc3)N2C1=O", "growth inhibition call": "inactive"}
{"smiles": "Cc1cc(OC(=O)c2c(C)cc(O)cc2O)cc(O)c1C(=O)O", "growth inhibition call": "inactive"}
{"smiles": "Cc1noc(C)c1S(=O)(=O)Nc1ccc2c(c1)CC(=O)N([C@@H](C)CO)C[C@H](C)[C@H](CN(C)S(=O)(=O)c1cn(C)cn1)O2", "growth inhibition call": "inactive"}
{"smiles": "CO[C@H](CN(C)S(=O)(=O)c1cn(C)cn1)[C@@H](C)CN(C(=O)Nc1ccc(C(F)(F)F)cc1)[C@@H](C)CO", "growth inhibition call": "active"}
{"smiles": "CC(C)(c1cc(Br)c(O)c(Br)c1)c1cc(Br)c(O)c(Br)c1", "growth inhibition call": "active"}
{"smiles": "C[C@@H]1CN([C@@H](C)CO)C(=O)Cc2cc(NC(=O)CCN3CCOCC3)ccc2O[C@@H]1CN(C)S(=O)(=O)c1ccc(Cl)cc1", "growth inhibition call": "inactive"}
{"smiles": "C[C@@H]1CN([C@@H](C)CO)C(=O)c2cc(NS(C)(=O)=O)ccc2O[C@@H]1CN(C)C(=O)NC1CCCCC1", "growth inhibition call": "inactive"}
{"smiles": "CCOC(=O)Nc1ccc(C)s1", "growth inhibition call": "inactive"}
{"smiles": "Cc1cc(=O)n2nc(C(=O)O)nc2[nH]1", "growth inhibition call": "inactive"}
{"smiles": "Cc1ccc(NC(=O)Nc2cc(C(F)(F)F)ccc2F)cc1Nc1ccc2c(c1)NC(=O)/C2=C\\c1ccc[nH]1", "growth inhibition call": "inactive"}
{"smiles": "COc1ccc(Nc2ccc(-c3ccncc3)s2)cc1Cl", "growth inhibition call": "inactive"}
{"smiles": "C[C@@H]1CN([C@@H](C)CO)C(=O)c2cc(NC(=O)Nc3ccc(F)cc3)ccc2O[C@@H](C)CCCCO[C@@H]1CN(C)C(=O)NC1CCCCC1", "growth inhibition call": "inactive"}
{"smiles": "O=C(C[C@@H]1CC[C@@H]2[C@H](COC[C@@H](O)CN2C(=O)Nc2ccc(C(F)(F)F)cc2)O1)NCCc1ccncc1", "growth inhibition call": "active"}
{"smiles": "Oc1cc(C2CCCCC2)cc(C2CCCCC2)c1", "growth inhibition call": "active"}
{"smiles": "Nc1nnc(-c2ccno2)o1", "growth inhibition call": "inactive"}
{"smiles": "Cc1ccc(OCc2ccc(Cl)cc2)c(C(C)(C)C)c1", "growth inhibition call": "inactive"}
{"smiles": "COCC#Cc1ccc([C@H]2[C@@H](CO)N3C(=O)CN(C(=O)c4ccncc4)C[C@H]23)cc1", "growth inhibition call": "inactive"}
{"smiles": "CN[C@@H]1[C@@H](O)[C@@H](O[C@@H]2[C@@H](O)[C@H](O[C@H]3OC(CN)=CC[C@H]3N)[C@@H](N)C[C@H]2N)OC[C@]1(C)O", "growth inhibition call": "inactive"}
{"smiles": "C[C@@H]1CCCCO[C@@H](CN(C)C(=O)CCCN(C)C)[C@H](C)CN([C@@H](C)CO)C(=O)c2cc(NC(=O)Nc3ccc(F)cc3)ccc2O1", "growth inhibition call": "inactive"}
{"smiles": "CCCNC(=O)N1C[C@@H](O)COC[C@H]2O[C@@H](CC(=O)N3CCN(C)CC3)CC[C@@H]21", "growth inhibition call": "inactive"}
{"smiles": "C[C@@H]1CCCCO[C@@H](CN(C)C(=O)NC2CCCCC2)[C@@H](C)CN([C@H](C)CO)C(=O)c2cc(NC(=O)Nc3cccc4ccccc34)ccc2O1", "growth inhibition call": "inactive"}
{"smiles": "C=CCc1ccc(O[C@@H]2O[C@H](CO[C@@H]3O[C@@H](C)[C@H](O)[C@@H](O)[C@H]3O)[C@@H](O)[C@H](O)[C@H]2O)c(O)c1", "growth inhibition call": "inactive"}
{"smiles": "CC(C)c1ccccc1Cc1cc(C(=O)Nc2ccc(S(=O)(=O)c3ccccc3C(C)(C)C)cc2)c(O)c(O)c1O", "growth inhibition call": "inactive"}
{"smiles": "O=C(C[C@@H]1CC[C@@H]2[C@H](COC[C@H](O)CN2C(=O)Nc2ccc(Cl)c(Cl)c2)O1)NCc1ccncc1", "growth inhibition call": "inactive"}
{"smiles": "O=C1CN(/N=C/c2ccc([N+](=O)[O-])o2)C(=O)N1", "growth inhibition call": "active"}
